# Source: PubChem BioAssay
# Sampled rows, rich in hits. Any-hit rate of the full collection: about 3.3%.
# Mcl1-Bid inh – disrupts binding of human Mcl-1 to Bid peptide | Q07820 | TR-FRET Mcl-1/Bid-Dy647 peptide binding, 1536-well | inhibition, % at 21.7 µM | 220,000 compounds, 0.97% hits;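 active means compounds that cut the binding signal by more than half at the single screening dose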;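 further: His-tagged Mcl-1 with europium anti-His antibody binding Bid BH3 peptide; 0% = Mcl-1 plus peptide wells and 100% = peptide-only wells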
# Target sequence (Q07820 whole entry, looked up): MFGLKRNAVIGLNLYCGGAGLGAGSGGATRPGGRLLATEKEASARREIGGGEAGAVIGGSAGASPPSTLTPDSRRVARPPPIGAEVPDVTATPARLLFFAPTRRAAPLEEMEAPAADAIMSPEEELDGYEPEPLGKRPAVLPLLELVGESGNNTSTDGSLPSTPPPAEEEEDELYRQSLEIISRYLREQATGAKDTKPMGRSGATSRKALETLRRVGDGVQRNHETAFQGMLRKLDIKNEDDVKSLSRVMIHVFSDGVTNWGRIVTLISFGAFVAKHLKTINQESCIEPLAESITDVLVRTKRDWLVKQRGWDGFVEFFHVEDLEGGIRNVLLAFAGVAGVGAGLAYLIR
# 14-3-3 Bad PPI – disrupts binding of bovine 14-3-3 zeta to phospho-Bad peptide; P63103; TR-FRET 14-3-3zeta/Dy647-pBad peptide displacement, 1 h; inhibition, % at 21.7 µM; 220,000 compounds, 0.71% hits;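 active means inhibition above about 70%, limit read from the data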;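 further: 0% = full 14-3-3 plus peptide FRET controls and 100% = background without 14-3-3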
# Target sequence (P63103 whole entry, looked up): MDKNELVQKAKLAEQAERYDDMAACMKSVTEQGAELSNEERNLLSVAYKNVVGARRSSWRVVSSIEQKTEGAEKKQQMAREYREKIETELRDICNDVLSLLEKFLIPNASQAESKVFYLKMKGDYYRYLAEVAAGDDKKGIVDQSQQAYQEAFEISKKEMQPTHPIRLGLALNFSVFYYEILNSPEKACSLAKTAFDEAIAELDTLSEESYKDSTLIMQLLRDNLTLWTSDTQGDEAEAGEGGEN
# NCF1 inh – p47phox (human) inhibition; 220,000 compounds, 0.53% hits; inhibition, % at 24.7 µM; AID 1274; p47phox/p22phox peptide binding, fluorescence polarization, 2 h;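 further: 0% = p47phox with labelled peptide and 100% = labelled peptide alone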
# eIF4E-4G inh – eIF4E/eIF4G interaction inhibition in translation initiation; inhibition, % at 21.7 µM; P63073+Q04637; TR-FRET eIF4E-eIF4GI(517-606) binding, 2 h; 220,000 compounds, 0.37% hits;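 further: 0% = full FRET control wells and 100% = background wells lacking eIF4GI fragment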
# Mcl1-Noxa inh – Mcl-1/Noxa interaction inhibition. Q07820. TR-FRET Mcl-1/Noxa peptide binding, 2 h. inhibition, % at 21.7 µM. 220,000 compounds, 1.5% hits. AID 1022;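 active means compounds that cut the protein-peptide binding signal by more than 50% relative to plate controls in a single-dose test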;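 further: His-tagged Mcl-1 with rhodamine Noxa BH3 peptide and terbium anti-His antibody; 0% = Mcl-1 plus Noxa peptide wells and 100% = peptide-only wells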
# Bim-Mcl-1 – inhibitors of Bim-Mcl-1 interaction, human; Bead-based flow cytometry, Bim peptide-Mcl-1 binding; inhibition, % at 10 µM; 190,000 compounds, 0.1% hits; in the data active means inhibition above about 40%;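 further: 0% = no compound tracer wells and 100% = peptide blocker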
# An asterisk follows results filed as active; · = no result given; [ ] = remark or other dose.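 How the source made its calls, unless noted: active means inhibition above about 30% (limit read from the data); inactive means the rest.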
SMILES,Mcl1-Bid inh,14-3-3 Bad PPI,NCF1 inh,eIF4E-4G inh,Mcl1-Noxa inh,Bim-Mcl-1
COc1ccc(-c2[nH]n(-c3ccc([N+](=O)[O-])cc3)c(=O)c2C=NCc2ccccc2)cc1,-2,3,-25,-1,12,-1
CC(C)N=c1scc(-c2cccs2)n1/N=C/c1ccc(O)c(O)c1O,-94,-20,-8,12,52*,-3
C/C(=C\c1ccccc1)CN1CCN(c2ccccc2)CC1,3,12,-5,1,5,-3
O=C(CCc1nnc(CCC2CCCCC2)o1)NCc1ccon1,2,-6,-3,-1,3,-1
Cc1ccc(CS(=O)(=O)Cc2ccc(C(=O)NCC3CCCO3)o2)cc1 (centres undefined),-14,11,-8,2,7,-3
COc1ccc(-c2cnnc(N/N=C/c3ccc(O)cc3)n2)cc1,25,36,-62,10,88*,0
COc1cc(-c2noc(-c3cccs3)n2)cc(OC)c1OC,-3,-7,-7,-2,5,-2
CN(C)CC(C)(C)CN=Cc1c(O)[nH]c2ccccc12,-34,-13,88*,-3,9,·
CC(C)c1ccc(/C=N/NC(=O)c2cc(-c3cccc([N+](=O)[O-])c3)n[nH]2)cc1,43,2,-1,-2,22,·
COc1ccc(C2SCC(=O)N2CCCN(C)C)cc1 (centres undefined),91*,-1,-4,-2,6,-1
COc1cc(OC)c2c(-c3ccccc3)cc(=O)oc2c1C(CCN1CCN(c2ccccc2)CC1)c1ccc(N(C)C)cc1 (centres undefined),-142,3,-2,-2,-20,·
Cc1cc(C(=O)NC(CC(C)C)C(=O)O)cc(C)c1[N+](=O)[O-] (centres undefined),-3,-3,0,4,7,-1
COc1cccc(OC)c1C(=O)Nc1ccccc1C(=O)N1CCOCC1,84*,4,-1,3,-2,-2
O=C(O)c1ccc(S(=O)(=O)Nc2cccc(CP(=O)(c3ccccc3)c3ccccc3)c2)cc1,3,3,-7,-5,2,·
Cc1cc(=O)n2[nH]c(N)c(N=Nc3ccccc3)c2n1,-46,-10,-14,11,28,2
Cc1cc(C)c(S(=O)(=O)ON2C(=O)c3ccccc3C2=O)cc1C,-17,3,-7,12,72*,2
COc1ccc(CCn2c(=S)[nH]c3cc(C(=O)NCc4ccco4)ccc3c2=O)cc1OC,52*,77*,20,12,8,-3
Cn1cccc1CC(=O)N/N=C/c1ccc(Cl)c([N+](=O)[O-])c1,-125,-4,-11,-1,1,·
Cc1nn(-c2ccccc2)c(Cl)c1C1C(C#N)=C(N)Oc2c1c(C)nn2-c1ccccc1 (centres undefined),-26,-5,-3,5,60*,-2
CC(C)(C)C(=O)NNc1nc(-c2ccccc2)c2cc(Br)ccc2n1,97*,8,-8,5,-4,-3
Cc1ccc(N2C(=O)CC(Cn3nc(C)cc3C)C2=O)cc1 (centres undefined),91*,·,-7,·,11,0
O=C(N=Nc1c(O)[nH]c2ccc(Cl)cc12)c1cc(-c2cccs2)nc2ccccc12,85*,88*[fluorescence artefact?],70*,11,60*,-1
Cc1ccc(S(=O)(=O)n2cnc3cc([N+](=O)[O-])ccc32)cc1C,23,71*,7,2,19,-1
Cc1ccc(S(=O)(=O)n2nc(C)cc2C)cc1,0,-7,43*,-1,14,-4
COc1ccc(N2CCN(C(CNC(=O)OCc3ccccc3)c3ccco3)CC2)cc1 (centres undefined),-46,1,-7,3,39,-5
SMILES,Mcl1-Bid inh,14-3-3 Bad PPI,NCF1 inh,eIF4E-4G inh,Mcl1-Noxa inh,Bim-Mcl-1
S=C1NC[C@H](CC2CCCCC2)N1CCCCC1CCCCC1,-37,-1,-8,31*,17,·
CCOc1ccc(NC(=O)N(CCN(C)C)C(C)c2cccnc2)cc1 (centres undefined),-67,-1,-5,88*,-29,·
COC(=O)CNC(=O)C12CC3CC(C1)CC(c1ccc(C)cc1)(C3)C2,-24,-12,-3,-3,9,1
COC(=O)c1c(NC(=S)Nc2ccc(CC(=O)O)cc2)sc(C)c1C,-81,-17,-8,0,72*,-5
COc1ccc(N(C(=O)C(C)C)S(=O)(=O)c2cccc3cccnc23)cc1,-11,1,59*,11,-4,-2
CCc1ccc(-n2cccc2/C=C2/C(=N)N3C(=NC2=O)SN=C3S(C)(=O)=O)cc1,-4,13,-93,21,94*,2
CCCCCC(=O)NN1C(=S)N(c2ccc(OC)cc2)C(=O)C1CC(=O)Nc1ccccc1 (centres undefined),-49,-7,-7,-4,22,·
CCOc1ccc(NC(=S)NNc2ccnc3cc(Cl)ccc23)cc1,-42,-6,-19,-2,29,-12
CCOC(=O)C1(Cc2ccc(Cl)cc2)CCN(Cc2cn(CC)nc2C)CC1,-9,3,4,-3,-5,·
C=C(C)C(=O)Nc1cccc(C2=NOC3(C2)C[C@@H](C(N)=O)N(C(=O)/C(C)=C/C)C3)c1 (some centres undefined),-114,34,-6,10,73*,·
CCCCCc1cc(=O)oc2c(C(CCN3CCCC(C)C3)c3ccc4c(c3)OCO4)c(OC)cc(OC)c12 (centres undefined),-60,8,33*,4,7,·
CCSc1nc2sc3c(c2c(=O)[nH]1)CCCC3,-5,-2,-58,-3,9,-1
O=C(COC(=O)c1ccccn1)Nc1nc(-c2cccc([N+](=O)[O-])c2)cs1,-22,3,7,-8,-11,·
CCCCN=C1NN=C(c2cccc([N+](=O)[O-])c2)CS1,9,-5,6,-3,51*,3
O=C(Nc1ccc(OC(F)F)c(Cl)c1)Nc1ccc2c(c1)OCO2,1,5,7,-1,21,-5
O=C(Cc1cccs1)N1CCN(S(=O)(=O)c2ccccc2)CC1,97*,-7,-6,1,14,-2
